Screen size: about 65,000 compounds; about 2,100 (3.2%) showed an effect of 50% or more. The median lay at about -52%. For the sample, strong results were picked, then their nearest neighbours and some compounds at random.
Each compound was assayed on Plasmodium falciparum (assay: Screen against P. falciparum Asexual Blood Stage (ABS), at 5uM). Settings: tested at 5 uM.
Assay type: functional, Dd2

SMILES	INHIBITION [%]
NCc1ccnc(Oc2ccc(F)cc2)c1	-151
Fc1cccc(N2CCCC3(CN(Cc4ccncc4)CCO3)C2)c1 (stereo not drawn)	38.4
CCc1nc(C)c(CC(=O)N2CCC3(CC2)OCCCC3O)c(=O)[nH]1 (stereo not drawn)	-109
COCC(=O)Nc1ccnc(OCCN(C)C)c1	-59.7
COCCN1CCN(Cc2cnc(C(C)C)nc2)CC1	-72.3
CN(C)S(=O)(=O)N1CCCC(c2cccc(Cc3ccc(F)cc3)n2)C1 (stereo not drawn)	-107
CCC(CNC1CCN(C(C)=O)CC1)Oc1cccc(C)c1 (stereo not drawn)	53.2
Cn1nccc1-c1ncc2c(c1C(=O)O)CCN(Cc1ccccc1)C2	-41.8
COCC1Cn2nnc(-c3cnn(C)c3)c2CN1Cc1ccoc1 (stereo not drawn)	28.8
Cc1ccc(CNC(=O)c2cc(Cn3ccnc3C(C)C)[nH]n2)o1	-76.4
Cc1ccc2nc(C3CCCN3Cc3cccc(CCN)c3)[nH]c2c1 (stereo not drawn)	41.2
Cc1nc(N2CCCC2)nc2c1CN(C(=O)N1CCOCC1)CC2	-70.2
Cn1ccnc1CNCCNc1ncc(Cl)cc1Cl	41.8
CCc1ccc(CN(CCCn2ccnc2)Cc2ccc(C)s2)o1	21.9
C[C@H](O)CNc1cc(-c2ccncc2)ncn1	-170
COc1ccc(C(=O)NCC(c2cccn2C)N2CCN(C)CC2)cc1 (stereo not drawn)	-35
CNS(=O)(=O)c1cccc(C(C)NCc2cccc(C)c2C)c1 (stereo not drawn)	69.7
CN(Cc1noc(C(C)(C)C)n1)Cc1ccccc1N1CCCC1	16.2
COc1ccc(C(C)N(C)Cc2nc3c(cnn3C)c(=O)[nH]2)cc1 (stereo not drawn)	57.6
OC1CCN(CCCNc2ncccn2)CC1	-61.1
c1cnc(Nc2cc(CCC3CCNCC3)ccn2)cn1	-32
Cc1nc(CN2CCCC2Cn2cccn2)nc2ccccc12 (stereo not drawn)	55.5

SMILES	INHIBITION [%]
COc1ccc(CNC(C)c2ccc(Cl)c(Cl)c2)c(OC)c1OC (stereo not drawn)	66
Cc1nc(C)c(C(=O)N2C[C@@H](C(=O)O)[C@H](C3CC3)C2)s1	-75.7
Cc1cccc(C(CNC(=O)NCc2cc[nH]n2)N2CCOCC2)c1 (stereo not drawn)	53
O=C(CCCOc1ccccc1F)NCCCC(=O)Nc1cn[nH]c1	-97.2
Cc1cc(-c2cnc(N3CCC(C(N)=O)CC3)nc2C(C)C)on1	-7.12
COc1ncc(CN2C[C@@H]3C[C@@H](O)CN3C[C@@H]2Cc2ccccc2)cn1	-117
Cc1nc(CN(C)CC2CCCN2c2cccnn2)oc1C (stereo not drawn)	-18.6
CCCn1ncc(CN2C[C@@H]3CCCN3C[C@H]2CCSC)c1C	-62.1
CC1CCN(S(=O)(=O)c2cccn(CC(=O)NC(C)(C)C)c2=O)CC1	-129
COc1ccc(NC(C)c2nnnn2-c2ccccc2)cc1F (stereo not drawn)	-2.6
CO[C@H]1CN(C(=O)c2cn3cc(C)ccc3n2)CC[C@@]12CCCO2	-142
COCCCC1CCCN(Cc2c(C)ccc3ncccc23)C1 (stereo not drawn)	37.2
COc1cccc(C2CCCN2CCCNS(C)(=O)=O)c1 (stereo not drawn)	-0.589
c1cnnc(N2CCCC(NCc3nnc(-c4ccco4)o3)C2)c1 (stereo not drawn)	-31.5
CN(C)c1ncc(-c2ccc(C(N)=O)cc2)c(C2CCNC2)n1 (stereo not drawn)	-37.9
NC(=O)C1CCN(C(=O)c2ccc(OCc3cscn3)cc2)CC1	-12.2
c1coc(CN2CCC3(CCOCC3COCC3CC3)CC2)c1 (stereo not drawn)	62.3
COCC1c2nnn(C)c2CCN1C(=O)COc1ccccc1OC (stereo not drawn)	-85.8
Cc1nc(N)ncc1C(=O)N1CCCC(CCc2ccc(F)cc2)C1 (stereo not drawn)	38
CCSc1ccccc1C(=O)NCCN1CCC(c2cccs2)CC1	30.9
O=C(N[C@@H]1CNCCC[C@H]1O)c1ccc(OCCN2CCCC2)cc1	-65.9
CN(Cc1ccco1)[C@@H]1CN(Cc2nccs2)C[C@@H]2CCCO[C@@H]21	31.1

SMILES	INHIBITION [%]
Cc1nc(C)c(CNC(=O)N2CCN(c3ccc(Cl)cn3)CC2)s1	-49.6
CC(C)C(=O)NC1CCCN(C(=O)c2ccc(O)c(Cl)c2)C1 (stereo not drawn)	-84
CC(C)NC(=O)N1CCC2(CC1)C(=O)NCCN2Cc1ccccc1	-105
CN(C)CCn1ccnc1C1CCCN(c2nccc3ccccc23)C1 (stereo not drawn)	57.4
CCc1[nH]c2c(CNC(=O)C3CCN(C)C3)cc(C)cc2c1C (stereo not drawn)	-5.66
CCOCC(=O)NCc1cc(Br)ccc1OC(F)F	-119
CC(C)[C@H]1CN(C2Cc3ccccc3C2)C[C@@H]1NS(C)(=O)=O	34.6
CC(C)N(CCNc1nc(C2CCCC2)nc2c1cnn2C)C(C)C	58.6
NC(=O)c1cn2cc(-c3ccccc3Cl)n(CC3CC3)c(=O)c2n1	-27.5
Brc1cc2c(cc1CN1CCC(N3CCCCC3)CC1)OCCO2	61.5
O=C(CCc1nccs1)N1CCN(c2ccccn2)CC1	-127
NC(=O)c1ccccc1Oc1cnc(C2CCCN2)cn1 (stereo not drawn)	-95.3
COc1ccc(CNCC2CCN(CCO)CC2)cc1F	58.2
CC(C)(C)NS(=O)(=O)c1ccccc1CNCc1ccccc1	43.3
Cc1nnc(SCC(=O)NCc2ccc3c(c2)CCC(=O)N3)s1	-34.4
CN(Cc1ccco1)C1CCC12CCN(C(=O)N1CCCC1)CC2 (stereo not drawn)	-76
CN(C)C1CCC2(CCN(Cc3nccn3C)CC2)c2ccccc21 (stereo not drawn)	24.3
CC(C)c1n[nH]c(C(=O)Nc2ccncc2)c1Br	-163
c1cnc2ccc(C[C@@H]3CC[C@H](CN4CCCOCC4)O3)cc2c1	57.9
CN(C)C[C@@H]1CN(Cc2ccccc2C#N)C[C@@H]1CO	-47.7
O=C(NCCN1CCCCC1)c1cccc(Cl)c1Cl	50.5
CCC(=O)N1CCCC1c1nc(N(C)C)ncc1-c1ccc(Cl)cc1 (stereo not drawn)	19.6

SMILES	INHIBITION [%]
Cc1ccc(CNC(=O)Cn2nc(-c3ccc(F)cc3)oc2=O)cc1F	55.6
Cc1noc(C)c1CN1CCN(c2ccnc(-c3ccccc3)n2)CC1	-33.7
COc1ccc2c(ccn2CC(=O)NC[C@@H]2CCCN3CCCC[C@H]23)c1	-57.3
CCCN1CCc2nc(N3CCOCC3)nc(NC(C)C)c2C1	-33.6
Cn1nccc1C(=O)N1CC[C@]2(C[C@H](OCc3ccccn3)CO2)C1	-58
c1cncc(-c2nccc(CN3CCCC3)n2)c1	-151
CCc1nc(C2CCCN2CCS(=O)(=O)c2ccccc2)no1 (stereo not drawn)	60
Cc1cccc(C)c1NC(=O)c1cccc(CN2CCCC2C)c1 (stereo not drawn)	49.8
CCc1ccccc1Nc1noc2c1CN(C(=O)c1ccn(C)n1)CC2	-63.2
CN(C)CC1(O)CCN(Cc2cnc3c(-c4ccccc4)cnn3c2)C1 (stereo not drawn)	65
Cc1cc(CN(C)C(C(=O)O)c2ccc(C(C)(C)C)cc2)on1 (stereo not drawn)	-96.1
O=C(NCC(=O)N1CCCC1)c1nn(-c2ccccc2F)cc1O	-120
O=C(c1cc(C2CC2)no1)N1C[C@@H]2CC[C@H]1CN(Cc1ccccn1)C2	9.2
Clc1ccc2nc(N3CCC(NCCCC4CCOC4)CC3)sc2c1 (stereo not drawn)	66.2
COc1ccc(F)c(CN2CCCC(O)(CNCc3ccon3)C2=O)c1 (stereo not drawn)	-19
CC(C)C(=O)N1CCC2(CN(CC3CCCC3)C2)C1	-67.5
COC(=O)c1ccccc1C(=O)N(CCN(C)C)Cc1sccc1C	18.3
O=C(Nc1ccccc1)C1CN(Cc2ccco2)CC12CCOCC2 (stereo not drawn)	-3.58
COCCN1CCN(CC(C)(O)c2cccc(C(F)(F)F)c2)CC1 (stereo not drawn)	20.5
c1cc(CNCCc2cn3ccccc3n2)c2c(c1)OCCCO2	-57.2
c1ncn(CC2CCCN2Cc2cn3ccsc3n2)n1 (stereo not drawn)	-64.9
NC(CC1CCCC1)c1ccc(Oc2ccccc2)cc1 (stereo not drawn)	79.9

SMILES	INHIBITION [%]
CNC(=O)[C@@H](c1ccccc1OC)N1CCC[C@H]1C(=O)NCCN(C)C	-199
O=C1NCCCc2[nH]c(Cc3cccc(Cl)c3)nc21	-167
COc1ccccc1CN1C[C@@H]2COC[C@]2(COc2cccnc2)C1	52.9
Cn1cncc1CN1CCCC1c1cncc(Oc2ccc(F)cc2)n1 (stereo not drawn)	-32.7
CC(C)(C)CC(=O)NC(C)(C(N)=O)c1cccc(Cl)c1 (stereo not drawn)	-54.6
c1cnc(N2CCOC3(CCN(CC4CCCCC4)CC3)C2)nc1	57.2
CCN1CCn2c(C)cnc2C12CCN(C(=O)C(C)C)CC2	-51.6
Cc1c(NC(=O)N(C)CCO)cccc1OC1CCCC1	-65.2
CN1CC(=O)N(c2ccccc2)Cc2c(NC3CC3)ncnc21	-97.2
CN(Cc1cscn1)C(=O)C(c1ccccc1)N1CCSCC1 (stereo not drawn)	13.8
CCCn1ncc(CN(CCN(C)C)Cc2ccsc2)c1C	54.5
CC(C)c1nnsc1CNC(=O)C1CCCN(C(=O)N(C)C)C1 (stereo not drawn)	-18.2
CCn1ncc2c1CCCC2NCc1cccc2c1OCCCO2 (stereo not drawn)	-15.3
COc1cc(Cl)c(CN2CCC(C(N)=O)C2)cc1Cl (stereo not drawn)	7.24
CCN(C)C1COC2(CCN(C(=O)c3ccc(Cl)cc3)CC2)C1 (stereo not drawn)	2.64
CN(CC1CCN(CCO)CC1)CC(O)c1ccc(F)cc1F (stereo not drawn)	56.7
COC(=O)CNC(=O)c1nc(-c2ccccc2OC)c2cnccn12	-115
CCSc1cncc(NCc2ccc(N3CCNC(=O)C3)cc2)n1	38.9
CN(Cc1ccco1)C(=O)C1CCCc2ccccc21 (stereo not drawn)	-142
N#CCCN(C(=O)CN1CCCC1Cc1ccccc1)c1ccccc1 (stereo not drawn)	22.1
